High-throughput results as filed in PubChem BioAssay.
SSB-PriA inh: inhibitors of Klebsiella pneumoniae PriA binding to SSB C-terminal tail; AlphaScreen SSBct-PriA binding, biotinylated peptide; inhibition, % at 33 µM; 430,000 compounds, 0.6% hits; in the data active = inhibition mostly above about 37%, no sharp cut-off; inactive = mostly below about 20%
Sa RN4220 lethal: kills Staphylococcus aureus RN4220 | 330,000 compounds, 0.33% hits | inhibition, % (test concentration not listed) | S. aureus RN4220 growth, OD600, 16 h; in the data active = inhibition above about 85%
VHR inh abs: DUSP3 (human) phosphatase inhibition. recombinant VHR phosphatase, pNPP absorbance. 290,000 compounds, 0.52% hits. inhibition, % at 13.3 µM. P51452; in the data active = inhibition above about 50%
Target sequence (P51452 whole entry, looked up): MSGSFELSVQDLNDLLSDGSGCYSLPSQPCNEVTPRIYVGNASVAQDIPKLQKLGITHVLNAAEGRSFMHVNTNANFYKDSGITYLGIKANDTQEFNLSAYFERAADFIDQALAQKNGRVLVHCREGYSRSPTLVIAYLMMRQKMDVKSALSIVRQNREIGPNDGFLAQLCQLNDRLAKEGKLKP
ugtP null kill: compounds lethal to S. aureus RN4220 ugtP deletion mutant | OD600 growth, 16 h | growth inhibition, % (test concentration not listed) | 330,000 compounds, 0.54% hits | AID 1259309; in the data active = growth inhibition above about 68%
CCHF vOTU inh: blocks the CCHF virus ovarian tumor domain protease. CCHFV vOTU protease, Pep-AMC fluorescence. inhibition, % at 11.5 µM. 370,000 compounds, 0.55% hits. AID 651958; in the data active = inhibition above about 30%
Hits are given with their value. Shown are actives, neighbours in structure and some others; about 1.5% of the full set was active somewhere.

Cc1oncc1C(=O)Nc1ccc2c(c1)CN(C(=O)c1ccco1)CC2 was read as SSB-PriA inh inactive.
For COCCCNC(=O)CSc1nc2cc(S(=O)(=O)N3CCCCC3)ccc2o1 the results were SSB-PriA inh 46.1, Sa RN4220 lethal inactive, ugtP null kill inactive and CCHF vOTU inh inactive.
CCOc1cc(NS(=O)(=O)c2cc(Br)ccc2OC)ncn1 was read as SSB-PriA inh inactive.
For O=C(N/N=C/c1ccccn1)c1cc(-c2ccc3ccccc3c2)n[nH]1 the results were VHR inh abs 50.8 and CCHF vOTU inh inactive.
`CCN(c1ccc(OC)cc1)S(=O)(=O)c1cc(-c2cc(C)no2)ccc1C(C)C` gave SSB-PriA inh inactive, Sa RN4220 lethal inactive, VHR inh abs inactive, ugtP null kill inactive and CCHF vOTU inh inactive.
For COc1cccc(C(O)c2nc(-c3ccccc3C)cs2)c1 (centres undefined) the results were CCHF vOTU inh inactive.
For N/C(=N\OC(=O)c1ccccc1F)c1cccc([N+](=O)[O-])c1 the results were VHR inh abs 51.3 and CCHF vOTU inh inactive.
Cc1ccc(-c2cn(S(=O)(=O)c3cccc4nsnc34)nc2N)cc1 was read as SSB-PriA inh inactive, Sa RN4220 lethal inactive, VHR inh abs inactive, ugtP null kill inactive and CCHF vOTU inh inactive.
`Cc1cccc(N(C)S(=O)(=O)c2c(C)[nH]c(C)c2C(=O)N2CCCC2)c1` gave SSB-PriA inh inactive, Sa RN4220 lethal inactive, VHR inh abs 54, ugtP null kill inactive and CCHF vOTU inh inactive.
Screening CC(C)=CCC12Oc3cc(O)ccc3C1(O)Oc1cc3c(c(O)c1C2=O)C=CC(C)(C)O3 (centres undefined) returned SSB-PriA inh inactive, Sa RN4220 lethal inactive and ugtP null kill 97.
Screening CCNC(=O)c1ccc2nc(N)sc2c1 returned SSB-PriA inh inactive.
CC(C)n1cnc2c(oc3ccccc32)c1=O was read as SSB-PriA inh inactive, Sa RN4220 lethal inactive, VHR inh abs inactive, ugtP null kill inactive and CCHF vOTU inh inactive.
For O=C(Nc1nc(-c2ccc3c(c2)OCCO3)cs1)c1cccc(C(F)(F)F)c1 the results were SSB-PriA inh inactive.
`COc1ccc(C=NNc2cc(N3CCCC3)nc(N3CCCC3)n2)cc1` gave SSB-PriA inh 49, Sa RN4220 lethal inactive and ugtP null kill inactive.
`COc1ccc(Nc2cc(C)nc3c(C)ccc([N+](=O)[O-])c23)cc1` gave SSB-PriA inh 111.8.
O=C(CSc1nccn(-c2ccc(F)c(Cl)c2)c1=O)c1ccc(F)cc1 was read as SSB-PriA inh inactive.
COc1ccc(CC2(CO)CCN(C(C)COc3ccccc3)CC2)cc1 (centres undefined) was read as SSB-PriA inh inactive, Sa RN4220 lethal inactive, VHR inh abs inactive, ugtP null kill inactive and CCHF vOTU inh inactive.
`COC(=O)c1ccc2nc(N)sc2c1` gave SSB-PriA inh 53.
`Cc1nc2ccccc2n1CC(O)Cn1c2ccccc2c2ccccc21` (centres undefined) gave SSB-PriA inh inactive, Sa RN4220 lethal inactive, VHR inh abs inactive, ugtP null kill inactive and CCHF vOTU inh inactive.
CN(C)c1ccc(CN(CC2CCCO2)C(=O)c2cc3ccccc3o2)cc1 (centres undefined) was read as SSB-PriA inh inactive, Sa RN4220 lethal inactive, ugtP null kill inactive and CCHF vOTU inh inactive.
`COc1cc(-c2c(-c3ccc4c(c3)OCO4)noc2-c2ccsc2)ccc1F` gave SSB-PriA inh inactive, Sa RN4220 lethal inactive, VHR inh abs inactive, ugtP null kill 86.9 and CCHF vOTU inh inactive.
CCn1c(SCc2ccccc2Cl)nc2ccccc21 was read as SSB-PriA inh inactive, Sa RN4220 lethal inactive, VHR inh abs inactive, ugtP null kill 91 and CCHF vOTU inh inactive.
O=C(C1=C[C@H](c2ccc3c(c2)OCO3)C[C@H](OCc2ccc(CO)cc2)O1)N1CCCCCCC1 was read as SSB-PriA inh 41, VHR inh abs inactive and CCHF vOTU inh inactive.
`COc1ccc(Cc2nnc(SCC(=O)Nc3ccc(C)cc3)n(N)c2=O)cc1` gave SSB-PriA inh inactive, Sa RN4220 lethal inactive, ugtP null kill inactive and CCHF vOTU inh 29.9.
COc1ccc(C(=O)Nc2ccc(OCC(=O)N3CCOCC3)cc2)c(OC)c1OC was read as SSB-PriA inh inactive, VHR inh abs 57 and CCHF vOTU inh inactive.
Screening Nc1nc(N)nc(-c2ccccn2)n1 returned SSB-PriA inh 78, Sa RN4220 lethal inactive, VHR inh abs inactive, ugtP null kill inactive and CCHF vOTU inh inactive.
C=CCSc1ncc(-c2ccc(OC)cc2)n1-c1cccc(Cl)c1 was read as SSB-PriA inh 32.
`Cc1cccc(-c2nnc(SCC(=O)Nc3ccc(OCc4ccccc4)cc3)n2Cc2ccco2)c1` gave CCHF vOTU inh inactive.
`CCOC(=O)C1CCN(c2ccc([N+](=O)[O-])c(C(C)=O)c2)CC1` gave SSB-PriA inh inactive, Sa RN4220 lethal inactive, VHR inh abs inactive, ugtP null kill inactive and CCHF vOTU inh inactive.
`COc1ccc(OCc2noc(CNC(=O)c3cccc(N(C)C)c3)n2)cc1` gave SSB-PriA inh inactive.
`Cc1cccc(NS(=O)(=O)c2csc(C(N)=O)c2)c1C` gave SSB-PriA inh inactive, Sa RN4220 lethal inactive, VHR inh abs 52.6, ugtP null kill inactive and CCHF vOTU inh inactive.
Screening O=C(Cc1noc2ccccc12)Nc1ccccc1Cc1nc(-c2cccs2)no1 returned SSB-PriA inh inactive.
For CC(Oc1ccc(Cl)cc1Cl)C(=O)NC(=S)N1CCc2ccccc21 (centres undefined) the results were SSB-PriA inh inactive, Sa RN4220 lethal 99.0, VHR inh abs inactive, ugtP null kill 98.4 and CCHF vOTU inh inactive.
Screening Cc1ccc(NC(=O)c2cc(-c3ccco3)on2)cc1C returned SSB-PriA inh inactive, Sa RN4220 lethal inactive, VHR inh abs inactive, ugtP null kill inactive and CCHF vOTU inh inactive.
`O=C(Nc1nc(-c2ccccn2)cs1)c1ccc(C(=O)c2ccccc2)cc1` gave SSB-PriA inh inactive.
Screening O=c1cc(-c2ccccc2)oc2cccc(O)c12 returned SSB-PriA inh inactive and CCHF vOTU inh inactive.
OCCN(Cc1ccccc1)Cc1ncccc1O was read as SSB-PriA inh inactive, Sa RN4220 lethal inactive, ugtP null kill inactive and CCHF vOTU inh inactive.
For COC(=O)[C@]12C[C@H](CC(=O)NCc3ccccc3)C(=O)N(Cc3ccc(Cl)cc3Cl)C1=C[C@H](C(C)(C)C)O[C@@H]2C the results were CCHF vOTU inh inactive.
Screening CCn1c(SCC(=O)Nc2ccc(Cl)cc2)nc2nc3c(cc2c1=O)CCCC3 returned SSB-PriA inh inactive, Sa RN4220 lethal inactive, VHR inh abs 60, ugtP null kill inactive and CCHF vOTU inh inactive.
For Cc1ccccc1C(=O)NNC(=S)NC(=O)COc1ccccc1 the results were SSB-PriA inh inactive, Sa RN4220 lethal inactive, VHR inh abs inactive, ugtP null kill inactive and CCHF vOTU inh inactive.
Screening CCC[C@@H](CN1CCC[C@H]1CN1C(N)=NC[C@H]1CC(C)C)N1C[C@@H]([C@H](C)CC)N(CCc2ccc(Cl)c(Cl)c2)C1=N returned SSB-PriA inh inactive, Sa RN4220 lethal 100.2, ugtP null kill 100.1 and CCHF vOTU inh inactive.
